# Assay results reported in PubChem BioAssay AID463082 (The Scripps Research Institute Molecular Screening Center, 2010).
# The whole screen tested about 330,000 compounds, of which about 4,900 (1.5%) were called active.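 How the source made its calls: active means inhibition above the mean inhibition across the screen plus 3 SD (cut at about 25% in these data); inactive means the rest.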 What follows is part of a selection rich in actives, with near analogues and random picks from the rest.
# Biological target: Platelet-activating factor acetylhydrolase (Homo sapiens) (UniProt Q13093)
# Assay: pPAFAH enzyme inhibitors, primary screen, biochemical, fluorescence polarization, human (AID 463082);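 further: inhibitors block binding of the rhodamine activity-based probe so polarization drops; 0% = enzyme with DMSO and 100% = wells lacking pPAFAH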
# Settings: recombinant pPAFAH, FP-rhodamine probe fluorescence polarization; at 3.39 µM; hits give high values
# Sequence of Platelet-activating factor acetylhydrolase (Homo sapiens) (Q13093 whole entry, looked up): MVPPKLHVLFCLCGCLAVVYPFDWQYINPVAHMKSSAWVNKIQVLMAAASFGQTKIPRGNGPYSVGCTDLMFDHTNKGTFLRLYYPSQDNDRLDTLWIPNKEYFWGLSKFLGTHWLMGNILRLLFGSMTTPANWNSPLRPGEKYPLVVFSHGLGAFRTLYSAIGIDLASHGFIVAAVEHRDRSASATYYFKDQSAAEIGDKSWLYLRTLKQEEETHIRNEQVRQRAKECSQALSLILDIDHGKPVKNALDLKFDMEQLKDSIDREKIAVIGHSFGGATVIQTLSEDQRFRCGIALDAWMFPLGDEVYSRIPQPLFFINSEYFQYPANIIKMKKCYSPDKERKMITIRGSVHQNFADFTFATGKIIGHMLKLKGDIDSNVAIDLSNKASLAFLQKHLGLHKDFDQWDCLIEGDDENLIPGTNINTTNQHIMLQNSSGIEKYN
row,Compound,inhibition
1,COc1ccc(CNC(=O)Cc2ccc(-c3ccccc3)cc2)cc1OC,31.1% (active)
2,COC(=O)c1sc(N2CCN(Cc3ccccc3)CC2)nc1N,5.95% (inactive)
3,O=[N+]([O-])c1ccc(N2CCN(S(=O)(=O)c3ccccc3)CC2)cc1N1CCc2ccccc2C1,-4.15% (inactive)
4,Cc1cccc(-n2c(C)cc(/C=N\NC(=O)c3cccs3)c2C)c1,22% (inactive)
5,Cc1ccc(/C=N/NC(=S)Nc2cccc(S(=O)(=O)N(C)C)c2)o1,6.2% (inactive)
6,O=C(CSc1ncnc2sccc12)NC1CCS(=O)(=O)C1 (centres undefined),4.85% (inactive)
7,Cc1ccc(C(=O)OCC(=O)NC(=O)Cc2ccccc2)c(O)c1,5.13% (inactive)
8,COc1ccccc1NC(=O)CCSc1nnc(-c2ccc(O)cc2)o1,-1.64% (inactive)
9,CC(=O)c1ccc(-c2nnc(CCC(=O)N(C)Cc3cnc4ccccn34)o2)s1,3.22% (inactive)
10,CC(=O)N1CCc2cc(Br)cc(S(=O)(=O)CCC(=O)Nc3c(C)n(C)n(-c4ccccc4)c3=O)c21,7.96% (inactive)
11,C#CCOCCOCCOCCNc1nc(N2CCN(C(=O)C(Cc3ccc(O)cc3)n3cc(C(N)CC(C)C)nn3)CC2)nc(N2CCN(C(=O)C(Cc3ccc(O)cc3)n3cc(C(N)C(C)CC)nn3)CC2)n1 (centres undefined),0.55% (inactive)
12,Cc1cc(C(=O)CSc2nc(N)cc(=O)[nH]2)c(C)n1-c1cccc(F)c1,56.4% (active)
13,Cc1ccc(S(=O)Cc2ccc(C(=O)N3CCN(C4CCCCC4)CC3)o2)cc1 (centres undefined),4.39% (inactive)
14,CC(=O)Oc1cccc(N2C(=O)CC(Nc3ccc(N4CCOCC4)cc3)C2=O)c1 (centres undefined),25.3% (active)
15,NC(=O)NC(=O)CSc1nc2cc([N+](=O)[O-])ccc2n1-c1cccc(C(F)(F)F)c1,18.1% (inactive)
16,CCOC(=O)c1ccc2c(c1)nc(SCC(=O)NC(C)C)n2CC,3.79% (inactive)
17,CC(C)N(C(=O)[C@H]1C[C@H](CC(=O)NCCC2=CCCCC2)C(=O)N2CCc3c([nH]c4cc(CCC(=O)N(C)C)ccc34)[C@]12C)C(C)C,16.4% (inactive)
18,O=C(NCCCO)/C(=C\C=C\c1ccccc1)NC(=O)c1ccccc1Cl,5.51% (inactive)
19,CCN(C(=O)c1cc([N+](=O)[O-])ccc1NCc1cccnc1)c1ccccc1,-0.13% (inactive)
20,COc1ccc(C)cc1-n1nnnc1SCc1nc2ccccc2c(=O)[nH]1,-13.6% (inactive)
21,O=C(Nc1ccc2c(c1)OCO2)C1CC(c2c(F)cccc2Cl)=NO1 (centres undefined),1.16% (inactive)
22,Cc1ccnc2nc(C(=O)Nc3nnc(-c4ccccc4)o3)nn12,8.88% (inactive)
23,Cc1ccc(NC(=O)N2CCC(c3nc4c(nnn4Cc4c(F)cccc4Cl)c(=O)[nH]3)CC2)cc1,27.7% (active)

row,Compound,inhibition
1,Nc1scc(-c2ccncc2)c1Cl,5.7% (inactive)
2,Nc1c(C(=O)NCc2ccccc2)sc2nc3c(cc12)C(=O)CCC3,9% (inactive)
3,Cn1ncc(N2CCN(S(=O)(=O)c3ccc(Br)cc3)CC2)c(Cl)c1=O,-5.38% (inactive)
4,Cc1ccc(NC(=O)c2csc3c2CCCC3)cc1,1.78% (inactive)
5,CCOc1cc(C(=O)N2CCc3cc(OC)c(OC)cc3C2)ccc1OC(F)F,11% (inactive)
6,Cc1cc(C(=O)CSc2nc(N)cc(=O)[nH]2)c(C)n1CCc1ccc(Cl)cc1,69.6% (active)
7,Nc1nonc1-n1nnc(C(=O)N/N=C/c2ccc(Cl)cc2)c1-c1ccc2c(c1)OCO2,3.64% (inactive)
8,CCSCc1nc(N)nc(NCCc2ccccc2)n1,5.83% (inactive)
9,Cc1ccc(N=Cc2c(O)cc(C)oc2=O)c(C)c1,-5.2% (inactive)
10,CC[C@]12c3[nH]c4cc(CCC(=O)N(C)C)ccc4c3CCN1C(=O)[C@@H](CC(=O)NCC13CC4CC(CC(C4)C1)C3)C[C@@H]2C(=O)N1CCN(C(=O)C2CC2)CC1,1.87% (inactive)
11,O=C(O)C(c1ccccc1)N1C(=O)/C(=C\c2ccc(-c3cccc(Cl)c3)o2)SC1=S (centres undefined),70.4% (active)
12,O=C(Nc1ccc(F)cc1)N1CCN(c2ccc(F)cc2)CC1,-4.2% (inactive)
13,CSc1ccc(/C=C/C(=O)NC23CC4CC(CC(C4)C2)C3)cc1,-0.12% (inactive)
14,O=C(Cc1ccc(Br)cc1)NCCc1ccccc1,-2.54% (inactive)
15,CC1c2nc3ccccc3n2C(CC(=O)NCCCN2CCOCC2)C(=O)N1Cc1ccccc1 (centres undefined),3.44% (inactive)
16,CS/C(=C\C(=O)c1ccco1)Nc1ccccc1Cl,3.63% (inactive)
17,CCCn1c(N)c(C(=O)CSc2nnc(-c3cccnc3)n2-c2ccc(C)cc2C)c(=O)[nH]c1=O,4.8% (inactive)
18,CCN1CC=C2C(C#N)=C(N)C(C#N)(C#N)[C@H](c3ccoc3)[C@H]2C1,25.2% (active)
19,Cn1nccc1NC(=O)Nc1ccc(OC(F)(F)F)cc1,-4.08% (inactive)
20,CC(NC(=S)NC1CCCCC1)C(c1ccccc1)N1CCOCC1 (centres undefined),2.17% (inactive)
21,Cc1cc(F)ccc1S(=O)(=O)Nc1ncnc2scc(-c3ccc(F)cc3)c12,30.3% (active)
22,CC(Nc1nc(C(F)(F)F)nc2ccccc12)c1cccs1 (centres undefined),28.4% (active)
23,COc1cc2c(C(=O)O)c(C)n(C)c2c2ccccc12,8.22% (inactive)

row,Compound,inhibition
1,O=C(COC(=O)c1ccc(S(=O)(=O)N2CCc3ccccc3C2)cc1)NC(=O)NCc1ccco1,-5.65% (inactive)
2,O=C(CCCN1C(=O)/C(=C/c2ccco2)SC1=S)Nc1ccccc1,25.9% (active)
3,COc1cccc2c(C)c(C(=O)O)[nH]c12,40% (active)
4,COc1ccc(NC(=O)CNC(=O)Cc2ccccc2)cc1OC,1.61% (inactive)
5,Cc1cc(O)c(C(=O)/C=C/c2c(F)c(F)c(F)c(F)c2F)c(=O)o1,27.7% (active)
6,NC(=O)c1ccsc1NC(=O)COC(=O)COc1ccc(C=O)cc1,7.9% (inactive)
7,Cc1ccccc1NC(=O)c1cc(S(=O)(=O)Nc2cccc(C(=O)O)c2)ccc1Cl,2.58% (inactive)
8,CCCCN(C)CCC(=O)Nc1ccc(Cl)cc1,1.11% (inactive)
9,Cc1ccc(NC(=O)CN2CCCCC2)c2c1CC(C)(C)O2,1.85% (inactive)
10,CCC(=O)Nc1sc(C(=O)Nc2ccccc2)c(C)c1C(=O)OC,50.5% (active)
11,CC(=O)N(C)c1ccc(NC(=O)C(F)(F)F)cc1,-4.77% (inactive)
12,CCc1ccc(CN(C)C(=O)CCc2nnc(-c3ccc(-c4ccccc4)cc3)o2)nc1,61.6% (active)
13,COc1ccc(OC)c(-c2csc(NC(=O)COC(=O)C3CC3)n2)c1,5.42% (inactive)
14,COc1cccc(-c2coc3cc4oc(=O)c(CC(=O)O)c(C)c4cc23)c1,2.78% (inactive)
15,O=C(COC(=O)c1ccco1)NCc1ccc(Cl)cc1,0.66% (inactive)
16,COc1ccc(CNC(=O)/C(C#N)=C/c2cccc(OC)c2OC)cc1,-1.57% (inactive)
17,CC(=O)N1CCN(C(=O)c2cccc(S(=O)(=O)Nc3ccc(C)cc3)c2)CC1,19.9% (inactive)
18,COc1cc(C2CC(=O)N3CN(Cc4ccccc4)CSC3=C2C#N)ccc1OCc1ccccc1 (centres undefined),35.3% (active)
19,Cn1c(SCC(=O)Nc2ccc(N3CCOCC3)cc2)nnc1C(F)(F)F,-4.91% (inactive)
20,CCN(Cc1ccccc1)C(=O)CSc1nc(C)cc2c1C(=O)OC2,7% (inactive)
21,CCc1cccc(C)c1NC(=O)COC(=O)CNC(=O)c1cccs1,-1.56% (inactive)
22,S=C(NCC1CCCO1)N1CCN(c2ccc(Cl)c(Cl)c2)CC1 (centres undefined),14.9% (inactive)
23,CC(C)(C)C(=O)OCc1nc(-c2ccc(O)c(O)c2)cs1,27.5% (active)

row,Compound,inhibition
1,Cc1ccc(C)c(NC(=O)CCC(=O)NNC(=O)c2cccs2)c1,4.49% (inactive)
2,O=C(N/N=C/c1cccnc1)c1ccc(NC(=O)c2ccc(F)cc2)cc1,-2.91% (inactive)
3,CCCCC1=CC2=CC(=O)C(C)(OC(=O)CC)C(=O)C2=CN1CCCOC(C)C (centres undefined),-0.51% (inactive)
4,Cc1ccc(CNC(=O)COc2ccc(S(=O)(=O)NC(C)C)cc2)cc1,-3.29% (inactive)
5,COc1ccc(C(CNC(=O)c2ccc(NS(=O)(=O)c3ccc(F)c(C)c3)cc2)N(C)C)cc1 (centres undefined),7.73% (inactive)
6,Cc1cccc(NS(=O)(=O)c2ccc(C)c(C(N)=O)c2)c1,9.98% (inactive)
7,O=C(COc1ccc(NC(=O)c2ccccc2[N+](=O)[O-])cc1)c1ccc(F)cc1,0.54% (inactive)
8,CCOC(=O)c1c(C)oc2ccc(OCC(=O)N(CC)CC)cc12,-9.45% (inactive)
9,COc1ccccc1C(=O)NC(=S)Nc1ccccc1N1CCCCC1,5.28% (inactive)
10,CCn1c(SCC(=O)Nc2sc(C)c(C)c2C#N)nnc1C1CC1,1.95% (inactive)
11,Cc1ccc(C(=O)CN2C(=O)NC3(CCc4ccccc43)C2=O)c(C)c1 (centres undefined),-8.87% (inactive)
12,Cc1nn(C(C)C(=O)N2CCOCC2)c(=O)c2nn(-c3ccccc3)c(C)c12 (centres undefined),-0.47% (inactive)
13,Cc1cc(=O)oc2c(C)c(OCC(=O)NCCc3ccc(S(N)(=O)=O)cc3)ccc12,1.13% (inactive)
14,CC(C)NS(=O)(=O)c1ccc(OCC(=O)NC2CCCCCC2)cc1,6.56% (inactive)
15,CCN(CC)S(=O)(=O)c1ccc(N2CCN(C)CC2)c(NC(=O)Nc2ccccc2F)c1,33.1% (active)
16,C=CCC[C@H](Cc1ccc(F)cc1)C(=O)OC[C@@H](NC(=O)[C@@H](CC=C)CC(=O)N[C@H](CO)Cc1ccccc1)C(C)(C)C,4.14% (inactive)
17,Cc1ccc(C(=O)N/C(=C\c2ccco2)C(=O)NC2CCS(=O)(=O)C2)cc1 (centres undefined),-1.45% (inactive)
18,O=C(c1n[nH]c2c1CCC2)N1CCCC(Nc2cccc(F)c2)C1 (centres undefined),-0.4% (inactive)
19,O=C(Nc1nc(-c2ccco2)c(-c2ccco2)s1)c1ccco1,43% (active)
20,COC(=O)c1cc(S(=O)(=O)Nc2ccc(C)c(F)c2)c[nH]1,37.4% (active)
